Laboratory results as given in the supplement of paper PMC6411743.
± gives the standard deviation of the averaged measurements. The full data set covers some 6,200 targets. This sample favours those with the largest changes.

Compound: Nc1ncnc2c1ncn2[C@@H]1O[C@H](COP(=O)(O)OP(=O)(O)NP(=O)(O)O)[C@@H](O)[C@H]1O [adenylyl imidodiphosphate]
Experiment: NP40-soluble protein abundance relative to vehicle (solubility fold change) (ratio); higher = more soluble protein in presence of AMP-PNP
How it was run: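 Eight concentrations, 0.1 to 10 mM, were tested on Jurkat crude lysate for 10 min at room temperature and then 3 min at 37 °C, in three independent experiments. The lysate was solubilised with 0.8% NP40 and benzonase, ultracentrifuged, and the supernatant TMT-labelled for LC-MS/MS. Each value is the fold change against the detergent-processed vehicle in its own replicate, from vsn-normalised intensities.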

Chain of UniProt O95785 (O95785 whole entry, one chain of several): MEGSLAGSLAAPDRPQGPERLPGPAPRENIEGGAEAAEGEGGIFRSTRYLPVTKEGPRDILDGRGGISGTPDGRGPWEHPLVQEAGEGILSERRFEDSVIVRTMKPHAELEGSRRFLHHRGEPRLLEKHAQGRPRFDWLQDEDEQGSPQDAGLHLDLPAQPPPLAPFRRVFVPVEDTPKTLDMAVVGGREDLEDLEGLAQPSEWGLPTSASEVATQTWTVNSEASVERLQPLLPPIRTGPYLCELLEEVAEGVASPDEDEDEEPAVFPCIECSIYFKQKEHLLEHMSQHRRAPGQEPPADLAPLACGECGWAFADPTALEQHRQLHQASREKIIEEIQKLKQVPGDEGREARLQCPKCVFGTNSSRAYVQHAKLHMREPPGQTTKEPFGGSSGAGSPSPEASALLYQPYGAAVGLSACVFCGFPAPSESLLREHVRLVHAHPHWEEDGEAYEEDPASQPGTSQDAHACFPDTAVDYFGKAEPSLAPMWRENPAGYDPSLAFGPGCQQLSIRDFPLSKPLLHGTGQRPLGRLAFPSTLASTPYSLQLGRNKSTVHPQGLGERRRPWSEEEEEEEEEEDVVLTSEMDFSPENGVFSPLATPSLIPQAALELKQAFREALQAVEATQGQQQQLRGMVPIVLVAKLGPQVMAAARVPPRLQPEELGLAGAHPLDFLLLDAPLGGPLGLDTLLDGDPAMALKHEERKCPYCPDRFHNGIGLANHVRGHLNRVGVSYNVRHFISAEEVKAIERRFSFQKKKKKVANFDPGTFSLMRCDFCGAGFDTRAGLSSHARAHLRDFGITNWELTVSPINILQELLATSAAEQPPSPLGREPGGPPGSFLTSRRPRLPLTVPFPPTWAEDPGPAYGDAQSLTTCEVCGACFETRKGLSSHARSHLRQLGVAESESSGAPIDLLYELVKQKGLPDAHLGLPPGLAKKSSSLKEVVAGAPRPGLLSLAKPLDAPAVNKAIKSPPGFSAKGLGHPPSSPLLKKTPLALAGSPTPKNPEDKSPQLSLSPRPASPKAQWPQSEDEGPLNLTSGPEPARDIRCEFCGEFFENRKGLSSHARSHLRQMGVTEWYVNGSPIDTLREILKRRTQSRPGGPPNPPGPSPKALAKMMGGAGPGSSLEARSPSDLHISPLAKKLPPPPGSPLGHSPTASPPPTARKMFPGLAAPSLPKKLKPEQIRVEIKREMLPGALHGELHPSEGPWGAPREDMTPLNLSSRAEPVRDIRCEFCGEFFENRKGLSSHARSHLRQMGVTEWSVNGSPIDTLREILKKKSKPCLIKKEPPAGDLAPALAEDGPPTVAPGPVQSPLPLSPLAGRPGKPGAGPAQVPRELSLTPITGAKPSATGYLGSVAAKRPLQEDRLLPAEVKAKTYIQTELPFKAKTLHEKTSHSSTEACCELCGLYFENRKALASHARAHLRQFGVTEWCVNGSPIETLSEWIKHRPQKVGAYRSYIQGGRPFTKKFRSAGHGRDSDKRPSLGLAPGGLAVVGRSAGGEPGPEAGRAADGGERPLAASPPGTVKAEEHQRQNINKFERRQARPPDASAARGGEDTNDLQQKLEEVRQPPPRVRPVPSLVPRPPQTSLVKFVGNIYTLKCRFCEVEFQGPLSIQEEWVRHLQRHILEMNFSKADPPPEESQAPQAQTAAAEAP
Chain of UniProt Q8TBC5 (Q8TBC5 whole entry, one chain of several): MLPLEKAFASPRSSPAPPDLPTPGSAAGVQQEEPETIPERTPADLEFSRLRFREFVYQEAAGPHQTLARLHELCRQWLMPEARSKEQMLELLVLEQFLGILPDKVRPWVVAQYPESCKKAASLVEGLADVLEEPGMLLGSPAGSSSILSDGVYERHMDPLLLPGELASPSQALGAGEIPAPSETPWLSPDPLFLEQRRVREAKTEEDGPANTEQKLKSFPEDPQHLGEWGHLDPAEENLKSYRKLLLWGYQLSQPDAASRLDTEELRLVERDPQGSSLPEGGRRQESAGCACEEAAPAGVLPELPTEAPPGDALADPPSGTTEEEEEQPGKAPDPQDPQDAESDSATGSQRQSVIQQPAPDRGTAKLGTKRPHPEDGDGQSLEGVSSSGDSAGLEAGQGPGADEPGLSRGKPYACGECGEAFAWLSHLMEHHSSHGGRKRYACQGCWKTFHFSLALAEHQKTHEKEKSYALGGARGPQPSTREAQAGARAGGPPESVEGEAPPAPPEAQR
Chain of UniProt Q8TAQ2 (Q8TAQ2 whole entry, one chain of several): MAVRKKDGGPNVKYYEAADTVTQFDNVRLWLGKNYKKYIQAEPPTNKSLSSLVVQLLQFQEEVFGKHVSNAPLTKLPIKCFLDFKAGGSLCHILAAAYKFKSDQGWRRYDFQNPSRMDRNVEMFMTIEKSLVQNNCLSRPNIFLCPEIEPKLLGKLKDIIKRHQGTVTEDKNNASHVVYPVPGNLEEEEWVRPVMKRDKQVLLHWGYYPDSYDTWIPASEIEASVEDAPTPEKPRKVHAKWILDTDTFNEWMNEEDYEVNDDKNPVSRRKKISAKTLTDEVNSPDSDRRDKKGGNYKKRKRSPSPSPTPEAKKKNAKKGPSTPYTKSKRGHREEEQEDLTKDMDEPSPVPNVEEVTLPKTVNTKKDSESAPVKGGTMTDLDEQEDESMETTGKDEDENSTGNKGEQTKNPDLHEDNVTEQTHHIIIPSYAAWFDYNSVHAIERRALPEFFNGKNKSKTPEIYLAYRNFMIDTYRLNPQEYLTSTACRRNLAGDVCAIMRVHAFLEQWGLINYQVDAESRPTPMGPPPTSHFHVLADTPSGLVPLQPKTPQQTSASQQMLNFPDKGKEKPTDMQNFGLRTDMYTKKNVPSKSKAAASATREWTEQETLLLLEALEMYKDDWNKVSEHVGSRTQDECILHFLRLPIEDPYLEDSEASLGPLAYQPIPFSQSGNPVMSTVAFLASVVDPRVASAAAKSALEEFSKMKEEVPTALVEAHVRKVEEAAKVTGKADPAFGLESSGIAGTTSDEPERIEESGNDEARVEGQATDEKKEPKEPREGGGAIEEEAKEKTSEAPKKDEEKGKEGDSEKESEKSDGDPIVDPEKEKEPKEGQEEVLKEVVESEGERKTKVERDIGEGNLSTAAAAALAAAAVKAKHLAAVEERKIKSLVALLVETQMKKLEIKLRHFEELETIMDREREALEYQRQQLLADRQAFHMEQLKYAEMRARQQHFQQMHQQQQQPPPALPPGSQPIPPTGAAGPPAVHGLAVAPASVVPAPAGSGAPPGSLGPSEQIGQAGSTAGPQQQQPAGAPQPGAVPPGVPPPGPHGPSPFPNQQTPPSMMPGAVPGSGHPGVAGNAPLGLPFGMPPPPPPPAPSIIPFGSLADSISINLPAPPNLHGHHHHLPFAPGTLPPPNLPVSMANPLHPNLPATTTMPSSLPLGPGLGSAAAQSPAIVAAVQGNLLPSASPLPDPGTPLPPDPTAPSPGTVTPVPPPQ
Chain of UniProt Q8NI36 (Q8NI36 whole entry, one chain of several): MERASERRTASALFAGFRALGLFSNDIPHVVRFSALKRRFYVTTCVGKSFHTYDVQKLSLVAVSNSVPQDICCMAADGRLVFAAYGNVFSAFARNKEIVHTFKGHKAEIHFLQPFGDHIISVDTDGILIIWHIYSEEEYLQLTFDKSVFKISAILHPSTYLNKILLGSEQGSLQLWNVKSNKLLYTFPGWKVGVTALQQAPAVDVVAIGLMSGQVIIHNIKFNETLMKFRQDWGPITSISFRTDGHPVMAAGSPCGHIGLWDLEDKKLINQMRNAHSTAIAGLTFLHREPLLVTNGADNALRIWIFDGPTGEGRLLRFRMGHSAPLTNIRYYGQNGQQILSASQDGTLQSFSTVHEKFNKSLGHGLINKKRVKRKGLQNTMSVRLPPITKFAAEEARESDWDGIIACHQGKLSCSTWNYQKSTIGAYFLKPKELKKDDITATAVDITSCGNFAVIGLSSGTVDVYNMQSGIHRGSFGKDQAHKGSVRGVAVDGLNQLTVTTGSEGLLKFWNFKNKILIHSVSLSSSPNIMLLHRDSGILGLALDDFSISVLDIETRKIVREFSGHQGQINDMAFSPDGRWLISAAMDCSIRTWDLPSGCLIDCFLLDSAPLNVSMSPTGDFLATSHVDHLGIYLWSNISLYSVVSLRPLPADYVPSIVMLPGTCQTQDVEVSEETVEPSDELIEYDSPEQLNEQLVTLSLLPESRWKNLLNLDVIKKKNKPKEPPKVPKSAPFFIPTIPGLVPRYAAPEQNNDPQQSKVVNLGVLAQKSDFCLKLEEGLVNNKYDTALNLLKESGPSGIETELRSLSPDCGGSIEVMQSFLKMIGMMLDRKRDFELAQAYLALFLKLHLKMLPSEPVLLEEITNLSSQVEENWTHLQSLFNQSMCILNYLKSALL
Chain of UniProt O15116 (O15116 whole entry): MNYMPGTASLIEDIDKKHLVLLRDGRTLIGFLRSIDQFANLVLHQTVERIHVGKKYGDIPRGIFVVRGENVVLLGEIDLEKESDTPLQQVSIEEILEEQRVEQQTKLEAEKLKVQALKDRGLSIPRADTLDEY
Chain of UniProt P09496 (P09496 whole entry, one chain of several): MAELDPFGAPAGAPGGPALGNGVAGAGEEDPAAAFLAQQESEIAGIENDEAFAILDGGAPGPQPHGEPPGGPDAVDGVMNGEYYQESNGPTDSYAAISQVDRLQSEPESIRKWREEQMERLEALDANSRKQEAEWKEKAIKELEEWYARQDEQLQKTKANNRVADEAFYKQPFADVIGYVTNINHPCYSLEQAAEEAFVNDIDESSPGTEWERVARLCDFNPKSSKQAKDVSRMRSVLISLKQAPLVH
Chain of UniProt Q9NYL4 (Q9NYL4 whole entry, one chain of several): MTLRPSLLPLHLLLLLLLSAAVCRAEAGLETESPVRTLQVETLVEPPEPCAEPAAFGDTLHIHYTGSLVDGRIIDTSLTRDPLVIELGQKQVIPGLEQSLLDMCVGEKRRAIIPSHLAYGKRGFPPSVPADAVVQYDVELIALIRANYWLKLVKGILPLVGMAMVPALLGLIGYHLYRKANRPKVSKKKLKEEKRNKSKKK

“A0A0C4DG78|M0R3C6|Q8TBC5|Q8TBC5-2|Q8TBC5-3|Q8TBC5-4 (UniProt Q8TBC5)” gave an NP40-soluble protein abundance (concentration: 1mM) of 1 ± 0.012, an NP40-soluble protein abundance (concentration: 2mM) of 1.02 ± 0.03 and an NP40-soluble protein abundance (concentration: 4mM) of 0.984 ± 0.028. The NP40-soluble protein abundance (concentration: 6mM) was 1.016 ± 0.003, the NP40-soluble protein abundance (concentration: 8mM) was 1.002 ± 0.0089 and the NP40-soluble protein abundance (concentration: 10mM) was 1.02 ± 0.011.

Target LSM1 (UniProt O15116) has an NP40-soluble protein abundance (concentration: 1mM) of 0.913 ± 0.018, an NP40-soluble protein abundance (concentration: 2mM) of 0.961 ± 0.041 and an NP40-soluble protein abundance (concentration: 4mM) of 0.921 ± 0.0096. It also gave an NP40-soluble protein abundance (concentration: 6mM) of 0.918 ± 0.023, an NP40-soluble protein abundance (concentration: 8mM) of 0.907 ± 0.011 and an NP40-soluble protein abundance (concentration: 10mM) of 0.897 ± 0.024.

Work on “C9J0Q5|C9JE98|C9JFD3|Q9Y618|Q9Y618-3|Q9Y618-4|Q9Y618-5 (UniProt Q9Y618)” yielded an NP40-soluble protein abundance (concentration: 1mM) of 1.03 ± 0.0079, an NP40-soluble protein abundance (concentration: 2mM) of 1.05 ± 0.04 and an NP40-soluble protein abundance (concentration: 4mM) of 1.03 ± 0.035. It also gave an NP40-soluble protein abundance (concentration: 6mM) of 0.969 ± 0.057, an NP40-soluble protein abundance (concentration: 8mM) of 0.951 ± 0.02 and an NP40-soluble protein abundance (concentration: 10mM) of 1.01 ± 0.052.

For A0A0A6YYC8|I3L1I5 (UniProt I3L1I5), the NP40-soluble protein abundance (concentration: 1mM) was 1.01 ± 0.027, the NP40-soluble protein abundance (concentration: 2mM) was 1.02 ± 0.04 and the NP40-soluble protein abundance (concentration: 4mM) was 1.02 ± 0.012. For the same target, the NP40-soluble protein abundance (concentration: 6mM) was 1.01 ± 0.023, the NP40-soluble protein abundance (concentration: 8mM) was 1 ± 0.02 and the NP40-soluble protein abundance (concentration: 10mM) was 1.009 ± 0.0072.

For G3V4X1|P62191|P62191-2 (UniProt P62191), the NP40-soluble protein abundance (concentration: 1mM) was 0.942 ± 0.045, the NP40-soluble protein abundance (concentration: 2mM) was 0.906 ± 0.049 and the NP40-soluble protein abundance (concentration: 4mM) was 0.888 ± 0.079. The NP40-soluble protein abundance (concentration: 6mM) was 0.896 ± 0.1, the NP40-soluble protein abundance (concentration: 8mM) was 0.882 ± 0.1 and the NP40-soluble protein abundance (concentration: 10mM) was 0.89 ± 0.12.

With F8VU90|Q9NYL4|Q9NYL4-2 (UniProt Q9NYL4) the NP40-soluble protein abundance (concentration: 1mM) was 1.01 ± 0.042, the NP40-soluble protein abundance (concentration: 2mM) was 1.04 ± 0.043 and the NP40-soluble protein abundance (concentration: 4mM) was 1.07 ± 0.062. The NP40-soluble protein abundance (concentration: 6mM) was 0.997 ± 0.031, the NP40-soluble protein abundance (concentration: 8mM) was 0.999 ± 0.084 and the NP40-soluble protein abundance (concentration: 10mM) was 0.994 ± 0.12.

Target J3KQH6|P78364 (UniProt P78364) has an NP40-soluble protein abundance (concentration: 1mM) of 1.01 ± 0.067, an NP40-soluble protein abundance (concentration: 2mM) of 1.01 ± 0.02 and an NP40-soluble protein abundance (concentration: 4mM) of 1.01 ± 0.018. The NP40-soluble protein abundance (concentration: 6mM) was 1.04 ± 0.047, the NP40-soluble protein abundance (concentration: 8mM) was 1.03 ± 0.025 and the NP40-soluble protein abundance (concentration: 10mM) was 1.05 ± 0.032.

M0QXA7|O95785-3 (UniProt O95785) was tested, and the NP40-soluble protein abundance (concentration: 1mM) was 1.02 ± 0.031, the NP40-soluble protein abundance (concentration: 2mM) was 1.04 ± 0.029 and the NP40-soluble protein abundance (concentration: 4mM) was 1.06 ± 0.013. The NP40-soluble protein abundance (concentration: 6mM) was 1.04 ± 0.034, the NP40-soluble protein abundance (concentration: 8mM) was 1.02 ± 0.023 and the NP40-soluble protein abundance (concentration: 10mM) was 1.07 ± 0.032.

A0A0A0MTB8|Q8NI36 (UniProt Q8NI36) was tested, and the NP40-soluble protein abundance (concentration: 1mM) was 1.1 ± 0.06, the NP40-soluble protein abundance (concentration: 2mM) was 1.15 ± 0.11 and the NP40-soluble protein abundance (concentration: 4mM) was 1.37 ± 0.12. For the same target, the NP40-soluble protein abundance (concentration: 6mM) was 1.55 ± 0.11, the NP40-soluble protein abundance (concentration: 8mM) was 1.73 ± 0.16 and the NP40-soluble protein abundance (concentration: 10mM) was 1.78 ± 0.086.

With UniProt O14523|O14523-2 the NP40-soluble protein abundance (concentration: 1mM) was 0.973 ± 0.015, the NP40-soluble protein abundance (concentration: 2mM) was 0.988 ± 0.013 and the NP40-soluble protein abundance (concentration: 4mM) was 0.985 ± 0.037. The NP40-soluble protein abundance (concentration: 6mM) was 0.968 ± 0.027, the NP40-soluble protein abundance (concentration: 8mM) was 0.97 ± 0.047 and the NP40-soluble protein abundance (concentration: 10mM) was 1.01 ± 0.06.

SCO2 (UniProt O43819) was tested, and the NP40-soluble protein abundance (concentration: 1mM) was 0.972 ± 0.0067, the NP40-soluble protein abundance (concentration: 2mM) was 0.949 ± 0.054 and the NP40-soluble protein abundance (concentration: 4mM) was 0.991 ± 0.04. For the same target, the NP40-soluble protein abundance (concentration: 6mM) was 0.95 ± 0.027, the NP40-soluble protein abundance (concentration: 8mM) was 0.936 ± 0.015 and the NP40-soluble protein abundance (concentration: 10mM) was 0.934 ± 0.045.

For UniProt O60504-2|O60504, the NP40-soluble protein abundance (concentration: 1mM) was 1.03 ± 0.013, the NP40-soluble protein abundance (concentration: 2mM) was 0.999 ± 0.018 and the NP40-soluble protein abundance (concentration: 4mM) was 1.04 ± 0.018. The NP40-soluble protein abundance (concentration: 6mM) was 1.03 ± 0.029, the NP40-soluble protein abundance (concentration: 8mM) was 1.02 ± 0.029 and the NP40-soluble protein abundance (concentration: 10mM) was 1.02 ± 0.025.

Target H0YKD8|P46779 (UniProt P46779) has an NP40-soluble protein abundance (concentration: 1mM) of 1.05 ± 0.14, an NP40-soluble protein abundance (concentration: 2mM) of 1.02 ± 0.09 and an NP40-soluble protein abundance (concentration: 4mM) of 1.01 ± 0.13. The NP40-soluble protein abundance (concentration: 6mM) was 0.993 ± 0.071, the NP40-soluble protein abundance (concentration: 8mM) was 0.919 ± 0.098 and the NP40-soluble protein abundance (concentration: 10mM) was 1.05 ± 0.16.

With “F8VXC8|Q8TAQ2|Q8TAQ2-2|Q8TAQ2-3 (UniProt Q8TAQ2)” the NP40-soluble protein abundance (concentration: 1mM) was 1.03 ± 0.034, the NP40-soluble protein abundance (concentration: 2mM) was 1.07 ± 0.04 and the NP40-soluble protein abundance (concentration: 4mM) was 1.04 ± 0.047. For the same target, the NP40-soluble protein abundance (concentration: 6mM) was 1.04 ± 0.1, the NP40-soluble protein abundance (concentration: 8mM) was 1.04 ± 0.064 and the NP40-soluble protein abundance (concentration: 10mM) was 1.09 ± 0.1.

With F8WF69|P09496-2 (UniProt P09496) the NP40-soluble protein abundance (concentration: 1mM) was 0.9494 ± 0.001, the NP40-soluble protein abundance (concentration: 2mM) was 0.919 ± 0.057 and the NP40-soluble protein abundance (concentration: 4mM) was 0.873 ± 0.05. The NP40-soluble protein abundance (concentration: 6mM) was 0.833 ± 0.033, the NP40-soluble protein abundance (concentration: 8mM) was 0.806 ± 0.014 and the NP40-soluble protein abundance (concentration: 10mM) was 0.813 ± 0.018.
